Assay outcomes deposited in PubChem BioAssay by National Center for Advancing Translational Sciences (NCATS).
HT1080 IDH1KD tx: qHTS for induction of synthetic lethality in tumor cells producing 2HG: qHTS for the HT-1080-IDH1KD cell line | HT-1080 IDH1 knockdown viability, ATP luminescence, 48 h | Potency, µM (doses to about 46.1 µM), for the others: at the top dose activity, negative = toxicity, usual class: cytotoxic | 360,000 compounds, 2% hits;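 further: potency means the concentration at half of the fitted maximal effect; 0% = DMSO wells and -100% = cell-free medium wells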
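IDH1KD HT-1080 cells, 750/well, RPMI + 5% FBS; compound pinned after 2 h settling; 48 h, 37 °C; CellTiter-Glo luminescence; % activity normalised to DMSO and no-cell wells; curves fitted, classed by r2 and efficacy.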
IL1B secr inh: qHTS for Inhibitors of Inflammasome Signaling: IL-1-beta AlphaLISA Primary Screen; THP-1 LPS/ATP IL-1B secretion, AlphaLISA, 16 h; active compounds read low; activity change, % at 57.5 µM; 360,000 compounds, 4.7% hits; AID 743279, 2014; in the data active means activity change below about -50%; inconclusive means mostly about -30% to -49%
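THP-1 cells pretreated 1 hr with compounds (up to 57.5 uM final), then stimulated with LPS (250 ng/mL final) plus ATP (1.25 mM final); secreted IL-1B measured by AlphaLISA after 16 hr, decreased signal indicating inhibition.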
HT1080NT lethal: qHTS for induction of synthetic lethality in tumor cells producing 2HG: qHTS for the HT-1080-NT fibrosarcoma cell line | HT-1080-NT fibrosarcoma viability, CellTiter-Glo ATP luminescence, 48 h | Potency, µM (series often up to 46.1 µM), without a hit: at the top dose activity, negative = less viability, usual class: cytotoxic | 360,000 compounds, 1.6% hits;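 further: NT is the 2HG producing partner of a matched IDH1 knockdown line; potency means the concentration at half of the fitted maximal effect; 0% = DMSO-treated cells and -100% = media-only wells without cells; nearly all actives have a fitted effect of over 55% in size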
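750 cells/well, RPMI + 5% FBS; 2 h settle, compound pin-transfer, 48 h at 37 degrees C. CellTiter-Glo 10 min RT, luminescence. Normalized to DMSO and media-only wells.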
DT40 TDP1 no CPT: qHTS for Inhibitors of human tyrosyl-DNA phosphodiesterase 1 (TDP1): qHTS in cells in absence of CPT; DT40 Tdp1-/- hTDP1 cells, no CPT, ATP luminescence, 48 h; Potency, µM (highest dose often 46.2 µM), inactives show at the top dose activity change, negative = growth inhibition, actives largely listed as inhibitors; 420,000 compounds, 15% hits; further: potency means the concentration at half of the fitted maximal effect; nearly all actives have a fitted effect of over 55% in size
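A cellular qHTS used chicken DT40 cells lacking endogenous Tdp1 but carrying stably transfected human TDP1. Compounds were applied without camptothecin, and cell growth kinetics were judged by ATP-dependent luminescence after ≥48 hr.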
TDP1 cell CPT: qHTS for Inhibitors of human tyrosyl-DNA phosphodiesterase 1 (TDP1): qHTS in cells in presence of CPT | chicken DT40 Tdp1-/-;hTDP1 cells + 20 nM CPT, ATP luminescence, 48 h | Potency, µM (doses to about 46.2 µM), for the others: at the highest dose activity change, negative = growth inhibition, most hits filed as inhibitors | 420,000 compounds, 12% hits | AID 686979, 2013; further: potency means the concentration at half of the fitted maximal effect; nearly all actives have a fitted effect of over 55% in size
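Chicken DT40 Tdp1-/- cells complemented with human TDP1, 400 cells/well, exposed to compounds plus 20 nM camptothecin for at least 48 h at 37 C; viability read as ATP content by CellTiter-Glo luminescence.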
* hit, by the source's call; u = inconclusive; x = no result given; [ ] = dose if it differs, or a comment. Shown are actives, neighbours in structure and some others; about 19% of the full set was active somewhere. Unless noted, the call rests on the fitted dose curve; in most records, active means well fitted curve in the direction sought with a large enough effect; inconclusive means small, poorly fitted or top-dose-only effect, or another doubt; inactive means no such curve, though single readings can be large; an effect the other way counts as inactive or inconclusive. Unless noted, on the % scale 0 is the no-effect control and ±100 the full control effect.

SMILES	HT1080 IDH1KD tx	IL1B secr inh	HT1080NT lethal	DT40 TDP1 no CPT	TDP1 cell CPT
CN(C)S(=O)(=O)c1ccc(C(=O)NCCN2C(=O)S/C(=C\c3cccnc3)C2=O)cc1	-1.2%	-9.5	-9.5%	u	u
COc1ccc(-c2oc(=O)c3cc(OC)c(OC)cc3c2-c2ccc3c(c2)OCO3)cc1	-6.4%	-10.8	-3.2%	18.4µM*	16.4µM*
CC(C)C(=O)OCC(=O)[C@@]12O[C@H](C3CCCCC3)O[C@@H]1C[C@H]1[C@@H]3CCC4=CC(=O)C=C[C@]4(C)[C@H]3[C@@H](O)C[C@@]12C	x	x	x	-16.4%	-7.7%
COc1cccc(C(=O)NC(c2ccc(Cl)cc2)c2cc(Cl)c3cccnc3c2O)c1 (centres undefined)	x	x	x	5.8µM*	8.2µM*
COc1c2c(c3c(c1OC)c(=O)c1ccccc1n3C)OCO2	-0.1%	6.2	-0.7%	u	u
COC(=O)c1cc(F)c(-n2cncn2)c(F)c1	-4.9%	-5.0	4.8%	-5.3%	-5.6%
Fc1ccc(/C=N/Nc2nc3ccccc3[nH]2)cc1F	-3.6%	u	-2.4%	u	u
C/C(CC(=O)Nc1c(Cl)cccc1C(F)(F)F)=N\NC(=O)c1cnccn1	-0.7%	-1.5	-12.9%	2.6%	u
O=C(O)CCC(=O)NC(c1ccccc1)c1ccccc1	0.2%	17.6	-4.5%	-14.7%	-21.2%
COc1cccc(/C=C(\C#N)c2nc3ccccc3c(=O)[nH]2)c1OC	x	x	x	u	-26.0%
Cc1ccc(OCC(=O)N2CCC3(CC2)CC(=O)c2ccccc2O3)cc1	1.0%	-2.5	3.1%	13µM*	20.6µM*
COc1ncccc1-c1cc2nc(NCCNC(C)=O)n(C)c(=O)c2s1	24.3%	25.9	0.4%	u	u
C=CCn1c(SCC(=O)/C(C#N)=C(\C)N)nc2sc(CC)cc2c1=O	-17.2%	u	-1.8%	20.6µM*	20.6µM*
O=C(NCCc1cccs1)C1CC(c2c(Cl)cccc2Cl)=NO1 (centres undefined)	-3.6%	0.4	16.4%	7.31µM*	4.11µM*
COc1ccc(Cl)cc1NC(=O)NCC1CCN(C(=O)OC(C)(C)C)CC1	-31.1%	-55.0*	-17.9%	-15.0%	-7.2%
COc1ccc(OC)c(C2C(C(N)=O)=C(C)Nc3nc(CCCO)nn32)c1 (centres undefined)	4.7%	-0.5	22.7%	-3.0%	-9.5%
CC1=CC(C)(C)NC(=S)N1c1cccc2ccccc12	0.6%	0.0	5.6%	25.9µM*	u
O=C(C=Cc1ccccc1F)c1ccccc1	u	-65.2*	u	u	u
Fc1ccc(-n2c(Cc3ccccc3)nnc2SCc2nc(-c3cccs3)no2)cc1	0.0%	-4.0	u	u	u
COc1ccc2c(c1)c(C(=O)N/N=C/c1cccc(Br)c1)c(C)n2C	-6.1%	0.2	-10.3%	10.3µM*	u
COc1cc2c(cc1OC)C(COc1cccc(C(F)(F)F)c1)N(C(=O)c1ccc(S(=O)(=O)N3CCCC3)cc1)CC2 (centres undefined)	x	x	x	-16.0%	-18.0%
CCOc1ccc(NC(=O)c2c(NC(=O)c3ccncc3)sc3c2CCC(C(C)(C)C)C3)cc1 (centres undefined)	x	x	x	20.6µM*	u
CCCOc1ccc(CSC(=N)N)cc1C(=O)OC	-9.7%	-57.4*	-10.1%	u	u
COc1ccc(CCNc2ncnc3c2c(-c2ccccc2)cn3-c2ccc(F)cc2)cc1OC	x	x	x	14.6µM*	14.6µM*
Cc1cc(N(C)/N=C/c2ccccc2O)nc(-c2ccccc2O)n1	20.9%	30.1	5.8%	4.11µM*	5.8µM*
COc1ccccc1N1C(=O)c2cccc3c(C(=O)O)ccc(c23)C1=O	13.3%	11.4	3.1%	-22.9%	-13.5%
